Screening data (PubChem)
A selection follows.
aSyn UTR act = Activators via SNCA 5'UTR binding, MLPCN. 300,000 tested, 7.1% active. activity score, % (tested at 7.5 µM), hits read low. alpha-synuclein 5'UTR reporter, activators screen; in the data active = activity score below about -60%
Starred values were filed as active, the others as inactive; + = active, no number.

SMILES	aSyn UTR act
COc1ccccc1N1CCN(/N=C/c2ccc([N+](=O)[O-])cc2)CC1	-159*
COc1cccc(/C=N/Nc2nc(Nc3ccc([N+](=O)[O-])cc3)nc(N3CCCC3)n2)c1O	65
Nc1ccc(C(=O)Nc2cccc(N)c2)cc1	-67*
CC(C)(C)c1ccc(OCCCC(=O)Nc2ccc(S(N)(=O)=O)cc2)cc1	-146*
CCc1c(C)nc2cc(-c3cccc(Br)c3)[nH]n2c1=O	-199*
COC(=O)c1cn[nH]c1NC(=S)Nc1ccc(Cl)c(Cl)c1	-101*
O=C(Nc1ccccc1)O/N=C/c1ccc(F)cc1	-189*
O=C(COC(=O)c1ccccc1Nc1ccc(SC(F)F)cc1)NC1CC1	-100*
COc1ccc(CNC(=O)Nc2cccc(C)c2)cc1	-153*
COc1ccc(NC(=O)c2ccc3nc(C)sc3c2)cc1	-124*
CN(C(=O)c1cccnc1)c1nnc(-c2ccccn2)s1	-98*
O=C(OCC(=O)N1CCN(c2ccccc2)CC1)c1ccccc1[N+](=O)[O-]	-141*
CCN(CC)S(=O)(=O)c1cccc(C(=O)N/N=C/c2cccc(O)c2O)c1	66
Cc1nn(CCOc2ccccc2)c(=O)n1-c1c(F)cccc1F	-108*
Clc1cccc(-c2nc(-c3ccccn3)no2)c1	93
COc1ccc(C(=O)/C=C/C(=O)N(CC(=O)NC2CCCCC2)Cc2cccs2)c(O)c1	71
O=C(c1cc2ccccc2oc1=O)N(Cc1ccccc1)C1CCS(=O)(=O)C1 (stereo not given)	-88*
CCN1CCCC1CNC(=O)c1ccc2c(c1)NC(=O)/C(=C\c1ccc(C)cc1)S2 (stereo not given)	74
COc1ccc(/C=C2/SC(=O)NC2=O)cc1	-118*
OCC1CCCN(C(=S)Nc2ccc(Nc3ccccc3)cc2)C1 (stereo not given)	-130*
Clc1ccc(-c2nnc(-c3cccnc3)o2)cc1	-139*
Cc1ccc(CNc2ccc3c(c2)ncn3C(C)C)cc1	-144*
c1ccc(-c2noc(-c3ccc4ccccc4c3)n2)nc1	113
Cc1ccc(/C=N/Nc2ccc(C(=O)O)cc2)s1	76
C/C(=N\NC(=O)c1cccs1)c1ccc2ccccc2c1	-92*
SMILES	aSyn UTR act
Cc1ccccc1OCCCCn1cnc2ccccc21	-83*
OCCCNc1c2ccccc2nc2ccccc12	-155*
COc1ccc(CCn2c(-c3ccccc3)nc3c(c(=O)c4ccccc4n3C)c2=O)cc1	-86*
COc1cc2ccccc2cc1C(=O)Nc1cc(C)ccn1	-94*
O=C(NCCOc1ccccc1)c1cc2ccccc2o1	-81*
Cc1ccc(O)c(NC(=O)c2cc(-c3cccs3)on2)c1	-231*
Cc1c(C(=O)NCCCN2CCOCC2)oc2c1C1(CCC2)SCCS1	-70*
Cc1cc(NC(=O)CSc2ccc(-c3nc4cc(C)c(C)cc4[nH]3)cn2)no1	-100*
COc1cccc(-n2cc(-c3ccc(F)cc3)[nH]c2=S)c1	-158*
COc1ccc(C2=NN(C(=O)COc3ncnc4ccccc34)C(c3ccco3)C2)cc1 (stereo not given)	64
CCN(CC)S(=O)(=O)c1cc(C(=O)Oc2cccc(-c3cnc4ccccc4n3)c2)ccc1OC	-171*
Cc1cc(Br)ccc1NC(=O)CNC(=O)Cn1ncc(Cl)c(Cl)c1=O	63
Cc1cc(C)nc(Nc2nc3ccccc3o2)n1	-70*
COc1ccc(C(=O)CN2C(=O)NC3(CCCCCC3)C2=O)cc1	-90*
Cc1cc(-c2nc(-c3ccncc3)no2)ccc1[N+](=O)[O-]	-166*
CCCCCCC(=O)c1c(C)[nH]c(C(=O)OCC)c1C	-114*
O=C(COc1ccccc1)Nc1ccccc1Cl	-165*
c1ccc(OCc2nnc(-c3ccccc3)o2)cc1	-129*
O=C1c2ccccc2S(=O)(=O)c2cc(N3CCC4(CC3)OCCO4)ccc21	-118*
COc1ccccc1NC(=O)C1=C(C)NC(=O)NC1c1ccccc1[N+](=O)[O-] (stereo not given)	-98*
Cc1cc(C)nc(Nc2ccc(C)c([N+](=O)[O-])c2)n1	-99*
O=C(NCCc1cccs1)C1CC(c2ccccc2[N+](=O)[O-])=NO1 (stereo not given)	-93*
O=C(NC1CCCCCCC1)c1cc(F)c(F)cc1Cl	-81*
Cn1cccc1C(=O)C(=O)Nc1ccc(F)c(F)c1	-176*
CC(C)/C(=N/Nc1ccccc1[N+](=O)[O-])c1ccccc1	-86*
SMILES	aSyn UTR act
Cc1ccc(C)c(-c2nc3cc(N)ccc3o2)c1	63
CCCN1C=CC(=C/C=C(\C#N)C(=O)OCC)C=C1	-157*
C/C(=N\NC(=O)c1c(Cl)c(C)nn1C)c1cccc(NC(=O)COc2ccc(Cl)cc2)c1	-100*
Cc1ccc(/C=C/c2nnc(-c3ccc(C)cc3)o2)cc1	-69*
Cc1cc2nc(-c3cccnc3SCC(=O)NC3CC3)[nH]c2cc1C	-115*
Cc1ccn2c(C(=O)c3ccc(Cl)cc3)cnc2c1	-81*
O=C(NNc1nc2ccccc2s1)Nc1ccc(F)cc1	-157*
[O-][n+]1onc2c3cc(-c4ccccc4)nnc3ccc21	-100*
CCOC(=O)c1sc(NC(=O)c2ccc(CC)s2)nc1C	-133*
Cc1[nH]n(C(N)=S)c(=O)c1N=Nc1ccc(Br)cc1	-90*
O=C(N/N=C/c1cc(Br)cc(Cl)c1O)c1ccc2c(c1)OCO2	50
CN(C)c1ccc(CNc2ccc3c(c2)ncn3C(C)(C)C)cc1	-62*
O=C(Nc1ccc(-c2ccc([N+](=O)[O-])cc2)cc1)c1ccccc1F	-69*
CC(C)(C)C(=O)Cn1ncc(Br)c(Br)c1=O	-92*
COc1c(C)cccc1C(=O)Nc1ccc(CN2CCOCC2)cc1	-109*
COc1ccc(C(=O)/C=C/Nc2ccc(C)cn2)cc1OC	-140*
CSC(C(=O)c1cc2ccccc2o1)c1ccccc1 (stereo not given)	-88*
CC(C)(C)c1ccc(SCCc2cccnc2)cc1	-123*
COc1cccc(C(=O)CSc2nnnn2C2CCCCC2)c1	-74*
Nc1c(C(=O)Nc2ccc3c(c2)OCCO3)nnn1Cc1ccc(Br)cc1	-220*
CC1=C/C(=C(/c2cc(C)c(O)c(Br)c2)c2ccccc2S(=O)(=O)O)C=C(Br)C1=O	61
CCCN1CCN(c2ncnc3c2nnn3Cc2ccccc2)CC1	-69*
N/C(=N\OC(=O)c1ccc(Cl)cc1[N+](=O)[O-])c1ccccn1	-165*
O=C(NCCSc1ccccc1)c1ccc(CN2CCOCC2)cc1	-126*
O=C(Nc1nccs1)c1ccc2c(=O)n3c(nc2c1)CCCCC3	-129*
SMILES	aSyn UTR act
Cc1scc(C(=O)N/N=C/c2ccc(Cl)s2)c1C	-93*
Cn1c2c(c(=O)n(C)c1=O)C(C(F)(F)F)(C(F)(F)F)N=C(c1ccc(Cl)cc1)N2	99
CCCNC(=O)c1cc(-c2ccco2)on1	-335*
COc1ccc(-c2nnc(N(C)C(=O)c3cccnc3)s2)cc1	-108*
COC(=O)c1ccc(/C=N/NC(=O)c2cccc(F)c2)cc1	-134*
Cc1ccc(C2C=NN(c3ccccc3)C2=O)cc1 (stereo not given)	-64*
CCC(C)NC(=O)c1cc(-c2ccc(OC)cc2)on1 (stereo not given)	-118*
CC(C)(C)NC(=S)N/N=C\c1ccc(-c2ccc([N+](=O)[O-])cc2)o1	-79*
CCCn1c(-c2cccc([N+](=O)[O-])c2)nc2c1c(=O)[nH]c(=O)n2Cc1ccccc1	54
Oc1ccc(/C=N/Nc2ccnc3cc(Cl)ccc23)c(O)c1	-227*
Cc1ccc(-c2cc(N)nc(-c3ccccc3)c2)cc1	-87*
O=C(Nc1ccc2c(c1)CCC2)Nc1ccccc1Cl	-110*
CCn1ccnc1CN(C)C(=O)c1cc(COc2ccccc2SC)on1	-101*
O=C(Nc1ccccc1-c1ccccc1)C12CC3CC(CC(C3)C1)C2	-78*
Cc1cc(C(=O)NCCC2=CCCCC2)ccc1[N+](=O)[O-]	-121*
Cc1ccc(/C=N/Nc2nc(Cl)c(Cl)cc2Cl)s1	-141*
Cc1cccc2sc(N(CCCN(C)C)C(=O)CCc3ccccc3)nc12	62
Nc1ccc2nc(-c3ccc(Cl)cc3)[nH]c2c1	-176*
